# Values joined by “and” are separate entries in the source; they are usually repeats but may differ in a detail not shown here. Equal entries are not always repeated. Inconclusive results are not listed. A call without a number means that no potency is given here. Active and inactive are the calls of the source. Unless noted, calls come from the whole dose curve; as a rule, active = well fitted curve in the direction sought with a large enough effect; inconclusive = small, poorly fitted or top-dose-only effect, or another doubt; inactive = no such curve, though single readings can be large; an effect the other way counts as inactive or inconclusive.
# How the values were obtained:
# [1] = qHTS Assay for Identification of Small Molecule Agonists for NFkB Signaling Pathway. (AID 624478);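 note: compounds tested together with TNF alpha at its EC50 of 10 pM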
# Outline: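 Cells carrying an NFkB response element-driven beta-lactamase gene are co-treated with compound and 10 pM TNF alpha for 5 h, and reporter activity is then read as 460 and 530 nm fluorescence.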
# [2] = qHTS Assay for Identification of Small Molecule Antagonists for NFkB Signaling Pathway. (AID 624479; calls by dose curve;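 note: pathway stimulated with TNF alpha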; note: potency is the fitted concentration of half-maximal effect)
# [3] = Cell Proliferation Assay against the TMD8 Cell Line (AID 651645); details: TMD8 DLBCL cell line proliferation/viability; at 46.1 µM (top of the series) unless noted;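 note: cells exposed to compound for 48 h before reading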
# Outline: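 Seed log-phase TMD8 cells in RPMI containing 5% FBS, add compounds at once, incubate 48 hours at 37C. Equilibrate to room temperature, add CellTiter-Glo, read luminescence after 15 minutes and express relative to DMSO and bortezomib controls.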
# [4] = Cell Proliferation Assay against the HBL1 Cell Line (AID 651646); details: HBL1 DLBCL cells; at 46.1 µM (top of the series) unless noted;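 note: cells exposed to compound for 48 h before reading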
# Outline: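 HBL1 ABC DLBCL cells, 500/well in RPMI with 5% FBS, treated for 48 h at 37C. Viability read by CellTiter-Glo luminescence, normalized to DMSO as 100% and 9.2 uM bortezomib as 0%.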
# [5] = qHTS assay for small molecule agonists of the antioxidant response element (ARE) signaling pathway (AID 651741; active = well fitted activation curve with a large enough effect in the signal ratio; the % refers to the signal ratio; note: potency is the fitted concentration of half-maximal effect)
# Outline: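 HepG2 ARE-bla cells plated at 2,000 cells/well and incubated 5 h at 37 C/5% CO2 received 23 nL compound in DMSO. After 16 h at 37 C, LiveBLAzer B/G FRET substrate was applied for 2 h at room temperature and fluorescence read.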
# [6] = qHTS assay for small molecule activators of the p53 signaling pathway (AID 651743; active = well fitted activation curve with a large enough effect in the signal ratio, not every such curve was filed as active; the % refers to the signal ratio); details: HCT-116 p53RE-bla, beta-lactamase FRET ratio, 16 h; activation: stronger effect = higher value
# Outline: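 HCT-116 p53RE-bla, 4,000 cells/well; 5 h settle; cpd/DMSO 16 h, 37 C; LiveBLAzer B/G 2 h RT; fluorescence intensity.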
# [7] = qHTS assay for small molecule activators of the nuclear factor-kappa B (NF-kB) signaling pathway (AID 651749; active = well fitted activation curve with a large enough effect in the signal ratio; the % refers to the signal ratio); details: NF-kB-bla ME-180 cells, beta-lactamase FRET ratio, 16 h; stronger effect = higher value
# Outline: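 Incubation lasted 16 hr at 37C in 5% CO2 after 23 nL compound addition to ME-180 NF-kB-bla cells. Activation appears as beta-lactamase-mediated FRET loss.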
# [8] = qHTS of Nrf2 Activators: LOPAC Validation (AID 624149)
# Outline: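 ARE reporter activation measured in AREc32 firefly luciferase cells after 24 hr compound exposure; Steady-Glo luminescence.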
# [9] = Cytotoxicity counterscreen for NFkB agonists and antagonists (AID 624476); note: potency is the fitted concentration of half-maximal effect
# [10] = Cell Proliferation Assay against the TMD8 Cell Line (Caspase readout at 16 hrs) (AID 651712)
# Outline: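 TMD8 cells in RPMI with 5% FBS were treated with compound for 16 h at 37 C, then caspase 3/7 activation was read by Caspase-Glo luminescence. Percent activity was scaled to DMSO (0%) and 9.2 uM bortezomib final (100%).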
# [11] = Cell Proliferation Assay against the TMD8 Cell Line (Caspase readout at 8 hrs) (AID 651713); note: potency is the fitted concentration of half-maximal effect
# Outline: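 Percent activity derived from Caspase-Glo signal, DMSO set to 0% and bortezomib (9.2 uM final) to 100%. TMD8 cells were exposed to compound for 8 h in RPMI with 5% FBS.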
# [12] = biological target: Tyrosine-protein kinase Yes (Homo sapiens) (UniProt P07947); test: qHTS for small molecule inhibitors of Yes1 kinase: Primary Screen (AID 686947); note: nearly all actives have a fitted effect of over 60% in size; note: potency is the fitted concentration of half-maximal effect
# Outline: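 ADP-Glo luminescence readout; final 4 nM Yes1, 0.1 mM ATP, 0.3 mg/mL poly(E4Y), Tris pH 7.5, MgCl2, DTT, Brij-35. 20 min compound preincubation, 60 min reaction at RT. Normalized to DMSO wells with and without enzyme.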
# [13] = qHTS assay for environmental chemicals that activate the Aryl hydrocarbon Receptor (AhR) signaling pathway (AID 651777); details: 1A2-DRE human hepatoma cells, luciferase, 24 h; activation: stronger effect = higher value; note: nearly all actives have a fitted effect of over 15% in size; note: potency is the fitted concentration of half-maximal effect
# Outline: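 Measured luciferase activity, read 30 min after One-Glo addition at room temperature, from human hepatoma cells bearing a dioxin response element–CYP1A2 promoter reporter and exposed to compound for 24 hr at 37 C.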
# [14] = biological target: Peroxisome proliferator-activated receptor alpha (Homo sapiens) (UniProt Q07869); test: qHTS assay for small molecule agonists of the peroxisome proliferator-activated receptor alpha (PPARalpha) signaling pathway (AID 651778); details: PathHunter PPARalpha complementation, chemiluminescence, 6 h; stronger effect = higher value
# Outline: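 Enzyme-fragment complementation assay in which ligand-bound PPARalpha translocates and forms an active enzyme that generates chemiluminescence. Cells were plated overnight, exposed to compound for 6 hr at 37 C, and then given detection reagent for 60 min at room temperature.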
# [15] = qHTS assay for small molecule disruptors of the mitochondrial membrane potential - 1 hr assay (AID 651754; calls by dose curve; note: nearly all actives have a fitted effect of over 35% in size)
# Outline: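 Steps: seed HepG2 cells and let attach overnight; pin-transfer compound or vehicle; incubate 1 hr at 37C; add Mito-MPS dye for 30 min; read two-channel fluorescence for monomer and aggregate forms.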
# [16] = qHTS assay for small molecule disruptors of the mitochondrial membrane potential - 5 hr assay (AID 651755; calls by dose curve; note: nearly all actives have a fitted effect of over 40% in size)
# Outline: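 HepG2 cells (2,000/well), attached overnight, exposed to compound 5 hr at 37C, then Mito-MPS dye 30 min. Fluorescence read for monomers (490/535 nm) and aggregates (540/590 nm).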
# [17] = biological target: Tumor necrosis factor (Homo sapiens) (UniProt P01375); test: qHTS assay to identify small molecules that stimulate Tumor Necrosis Factor-alpha (TNF-alpha) secretion (AID 651757; active = well fitted curve in the direction sought with a large enough effect in the signal ratio; the % refers to the signal ratio)
# Outline: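 Secreted TNF-alpha from compound-treated THP-1 cells (17 hrs, 37 C) was quantified with a homogeneous time-resolved fluorescence antibody assay.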
# [18] = biological target: Nuclear receptor ROR-gamma (Homo sapiens) (UniProt P51449); test: qHTS assay for small molecule antagonists of the retinoid-related orphan receptor gamma (ROR-gamma) signaling pathway (AID 651802);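 note: CHO cells with doxycycline-induced ROR-gamma expression; luciferase reporter luminescence driven by ROR response element; nearly all actives have a fitted effect of over 60% in size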
# Outline: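 Antagonism is scored as a fall in luminescence from a RORE-luciferase reporter in CHO cells expressing ROR under a TET-inducible promoter, measured 16hr after doxycycline induction in the presence of compound.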
# Peroxisome proliferator-activated receptor alpha (Homo sapiens), sequence (Q07869 whole entry, looked up, the tested form may be a part): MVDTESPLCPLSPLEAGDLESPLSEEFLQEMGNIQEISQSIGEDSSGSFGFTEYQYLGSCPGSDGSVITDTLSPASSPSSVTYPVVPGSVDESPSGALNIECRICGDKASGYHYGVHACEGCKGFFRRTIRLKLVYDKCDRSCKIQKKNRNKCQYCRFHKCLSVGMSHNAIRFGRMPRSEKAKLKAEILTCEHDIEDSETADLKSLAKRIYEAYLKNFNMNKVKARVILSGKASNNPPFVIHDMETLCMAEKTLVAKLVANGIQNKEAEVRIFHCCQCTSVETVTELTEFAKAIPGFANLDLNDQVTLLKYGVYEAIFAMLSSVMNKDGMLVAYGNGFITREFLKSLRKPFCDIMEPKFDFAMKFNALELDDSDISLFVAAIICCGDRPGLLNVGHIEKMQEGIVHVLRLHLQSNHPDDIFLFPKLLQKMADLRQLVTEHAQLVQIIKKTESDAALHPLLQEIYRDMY
# Tyrosine-protein kinase Yes (Homo sapiens), sequence (P07947 whole entry, looked up): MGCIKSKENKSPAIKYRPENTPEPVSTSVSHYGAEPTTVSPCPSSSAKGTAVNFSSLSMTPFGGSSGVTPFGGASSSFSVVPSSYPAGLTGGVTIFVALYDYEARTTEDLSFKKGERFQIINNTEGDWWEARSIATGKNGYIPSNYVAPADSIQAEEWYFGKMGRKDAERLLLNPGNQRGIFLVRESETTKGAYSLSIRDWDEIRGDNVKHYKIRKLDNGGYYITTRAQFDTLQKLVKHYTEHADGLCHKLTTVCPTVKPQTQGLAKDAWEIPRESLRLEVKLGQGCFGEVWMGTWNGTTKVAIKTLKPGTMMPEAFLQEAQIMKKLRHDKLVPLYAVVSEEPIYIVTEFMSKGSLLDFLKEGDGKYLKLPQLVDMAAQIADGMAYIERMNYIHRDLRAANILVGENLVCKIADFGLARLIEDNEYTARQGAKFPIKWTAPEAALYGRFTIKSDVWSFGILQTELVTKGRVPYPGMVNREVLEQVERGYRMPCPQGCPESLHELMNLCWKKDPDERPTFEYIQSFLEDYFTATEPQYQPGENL
# Tumor necrosis factor (Homo sapiens), sequence (P01375 whole entry, looked up): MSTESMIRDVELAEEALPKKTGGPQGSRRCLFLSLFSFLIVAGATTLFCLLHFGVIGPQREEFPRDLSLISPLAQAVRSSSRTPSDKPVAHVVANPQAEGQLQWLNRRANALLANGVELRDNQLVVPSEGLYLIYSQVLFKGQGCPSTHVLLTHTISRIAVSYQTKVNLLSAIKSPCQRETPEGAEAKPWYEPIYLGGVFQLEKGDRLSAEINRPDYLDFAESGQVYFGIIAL
# Nuclear receptor ROR-gamma (Homo sapiens), sequence (P51449 whole entry, looked up): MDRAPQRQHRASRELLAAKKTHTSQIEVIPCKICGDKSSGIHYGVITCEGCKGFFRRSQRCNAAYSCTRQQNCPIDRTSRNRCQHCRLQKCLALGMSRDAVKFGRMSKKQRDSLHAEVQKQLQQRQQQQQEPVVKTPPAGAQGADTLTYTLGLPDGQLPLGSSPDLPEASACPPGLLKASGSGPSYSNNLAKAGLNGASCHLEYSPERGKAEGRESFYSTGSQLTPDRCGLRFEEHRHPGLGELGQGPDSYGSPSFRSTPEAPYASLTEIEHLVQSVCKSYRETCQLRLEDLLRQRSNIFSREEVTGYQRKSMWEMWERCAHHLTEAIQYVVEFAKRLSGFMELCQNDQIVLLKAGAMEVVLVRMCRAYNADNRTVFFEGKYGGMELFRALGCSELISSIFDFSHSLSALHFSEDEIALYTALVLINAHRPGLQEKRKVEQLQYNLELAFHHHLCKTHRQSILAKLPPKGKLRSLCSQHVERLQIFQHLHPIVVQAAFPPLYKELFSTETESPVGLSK
smiles,measurement,setting,value
COc1cc2c(N3CCN(C(=O)Nc4ccc(OC(C)C)cc4)CC3)ncnc2cc1OCCCN1CCCCC1,outcome,[1],inactive
same,Potency,[2],inactive
same,viability (% of control),[3],19.9%
same,"viability, percent of control",[4],15.5%
CCN(CC)C(=S)SSC(=S)N(CC)CC,Potency,[5],inactive
same,activation,[6],4.22% (inactive)
same,activation,[7],0.724% (inactive)
C[C@@H](N)C1CCC(C(=O)Nc2ccncc2)CC1 (stereo partly specified),outcome,[8],inactive
same,Potency,[9],inactive
same,outcome,[1],inactive
same,viability (% of control),[3],91.3%
same,"viability, percent of control",[4],95.4%
same,Potency,[10],inactive
same,Potency,[11],inactive
same,Potency,[12],inactive
CCN(CC)CCOc1ccc(Nc2ncc3cc(-c4c(Cl)cccc4Cl)c(=O)n(C)c3n2)cc1,Potency,[9],2.35 µM (active)
same,outcome,[1],inactive
same,Potency,[2],7.49 µM (active)
same,viability (% of control),[3],0.582%
same,"viability, percent of control",[4],1.36%
same,Potency,[11],26.4 µM (active)
same,Potency,[12],0.00972 nM (active)
Cc1cccc(-c2[nH]ncc2-c2ccc3ncccc3n2)n1,Potency,[9],inactive
same,outcome,[1],inactive
same,Potency,[2],13.7 µM (active)
same,viability (% of control),[3],76.5% [at 92.2 µM]
same,"viability, percent of control",[4],116% [at 92.2 µM]
same,Potency,[10],inactive
same,Potency,[11],inactive
same,Potency,[12],2.92 µM (active) and 2.23 µM (active)
O=C(NOCC1CC1)c1ccc(F)c(F)c1Nc1ccc(I)cc1Cl,Potency,[12],inactive
N[C@@H](Cc1cc(I)c(Oc2cc(I)c(O)c(I)c2)c(I)c1)C(=O)O,Potency,[5],54.5 µM (active)
same,activation,[7],8.63% (inactive)
same,Potency,[13],44.7 µM (active)
same,max response,[14],-3.72% (inactive)
Cc1ccc(C)c(OCCCC(C)(C)C(=O)O)c1,Potency,[5],inactive
same,activation,[7],-1.25% (inactive) and -0.0385% (inactive)
same,Potency,[15],inactive
same,Potency,[16],inactive
same,Potency,[17],inactive
same,activation,[13],-0.112% (inactive) and 1.21% (inactive)
same,max response,[14],0.635% (inactive) and 1.7% (inactive)
same,outcome,[18],inactive
Nc1cccc2c1CN(C1CCC(=O)NC1=O)C2=O (stereo unspecified),Potency,[9],inactive
same,outcome,[1],inactive
same,Potency,[2],inactive
same,viability (% of control),[3],102% [at 92.2 µM]
same,"viability, percent of control",[4],121% [at 92.2 µM]
same,Potency,[10],inactive
same,Potency,[11],inactive
same,Potency,[12],inactive
c1ccc2[nH]c(-c3cscn3)nc2c1,Potency,[5],inactive
same,activation,[7],-1.73% (inactive) and -1.48% (inactive)
same,Potency,[17],inactive
same,max response,[14],-1.63% (inactive) and -0.401% (inactive)
same,outcome,[18],inactive
